# Legend:
# Assay in all cases: DAPPL (digital affinity profiling via proximity ligation, sequencing); 10 mM Tris-HCl pH 7.5, 50 mM NaCl, 1 mM DTT, 4% glycerol, room temperature, 30 min; GST-TFs on glutathione beads, 16-mer random dsDNA library, 0.1% formaldehyde crosslink after washing; high values mean tight binding
# FEV = biological target: T1, FEV (Homo sapiens, UniProt Q99581 1-238); conditions: protein: recombinant; tags: N-terminal GST; dsDNA, one strand shown
# T1 sequence: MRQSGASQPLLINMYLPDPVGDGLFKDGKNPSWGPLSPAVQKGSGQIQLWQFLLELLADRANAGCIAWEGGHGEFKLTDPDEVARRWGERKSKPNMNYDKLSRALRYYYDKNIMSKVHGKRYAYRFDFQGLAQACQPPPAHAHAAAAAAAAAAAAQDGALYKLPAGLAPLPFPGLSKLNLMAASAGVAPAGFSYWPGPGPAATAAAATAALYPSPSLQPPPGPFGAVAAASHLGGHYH
# Procedure, shortened: (§1)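 Binding signal is defined as a hexamer's read frequency for one factor over its frequency for the tag-only sample. To obtain reads, GST-fused human transcription factors were expressed in yeast, captured on glutathione beads, barcoded with DNA and pooled with that sample. Pools met 200 nmole of a 16-mer random double-stranded DNA library in Tris/NaCl/DTT/glycerol buffer for 30 min at room temperature before washing, 0.1% formaldehyde crosslinking, proximity ligation (BsaI/T4 ligase, 1 h, 37 °C), PCR and Illumina NextSeq500 sequencing.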
# ETV5 = ETV5 (Homo sapiens, UniProt P41161 1-510); conditions: protein: recombinant; tags: N-terminal GST; dsDNA, one strand shown
# Procedure, shortened: as §1
# HSF1 = HSF1 (Homo sapiens, UniProt Q00613 1-529); conditions: protein: recombinant; tags: N-terminal GST; chain copies: 3; dsDNA, one strand shown
# Procedure, shortened: as §1
# SPIC = biological target: T2, SPIC (Homo sapiens, UniProt Q8N5J4 1-248); conditions: protein: recombinant; tags: N-terminal GST; dsDNA, one strand shown
# T2 sequence: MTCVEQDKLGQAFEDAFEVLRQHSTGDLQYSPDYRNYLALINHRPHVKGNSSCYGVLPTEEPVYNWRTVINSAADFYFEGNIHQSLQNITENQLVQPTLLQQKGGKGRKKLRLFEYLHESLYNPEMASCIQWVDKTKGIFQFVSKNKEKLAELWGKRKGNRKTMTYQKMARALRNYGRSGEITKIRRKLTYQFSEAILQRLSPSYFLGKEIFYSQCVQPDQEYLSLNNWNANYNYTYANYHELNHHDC
# Procedure, shortened: as §1
# ELF4 = ELF4 (Homo sapiens, UniProt Q99607 1-663); conditions: protein: recombinant; tags: N-terminal GST; dsDNA, one strand shown
# Procedure, shortened: as §1
# ELK4 = biological target: T3, ELK4 (Homo sapiens, UniProt P28324-2 1-405); conditions: protein: recombinant; tags: N-terminal GST; dsDNA, one strand shown
# T3 sequence: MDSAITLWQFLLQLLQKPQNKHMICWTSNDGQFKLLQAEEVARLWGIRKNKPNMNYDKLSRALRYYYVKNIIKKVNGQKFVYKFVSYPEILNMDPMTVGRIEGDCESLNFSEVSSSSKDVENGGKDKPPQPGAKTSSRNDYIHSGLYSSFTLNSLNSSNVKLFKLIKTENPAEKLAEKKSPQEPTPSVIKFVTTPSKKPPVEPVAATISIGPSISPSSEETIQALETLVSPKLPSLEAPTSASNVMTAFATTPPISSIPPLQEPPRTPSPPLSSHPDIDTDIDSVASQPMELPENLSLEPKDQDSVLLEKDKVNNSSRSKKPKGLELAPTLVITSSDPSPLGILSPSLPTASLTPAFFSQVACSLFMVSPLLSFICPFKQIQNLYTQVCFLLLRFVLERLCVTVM
# Procedure, shortened: as §1
# ETV2 = biological target: T4, ETV2 (Homo sapiens, UniProt O00321 1-342); conditions: protein: recombinant; tags: N-terminal GST; dsDNA, one strand shown
# T4 sequence: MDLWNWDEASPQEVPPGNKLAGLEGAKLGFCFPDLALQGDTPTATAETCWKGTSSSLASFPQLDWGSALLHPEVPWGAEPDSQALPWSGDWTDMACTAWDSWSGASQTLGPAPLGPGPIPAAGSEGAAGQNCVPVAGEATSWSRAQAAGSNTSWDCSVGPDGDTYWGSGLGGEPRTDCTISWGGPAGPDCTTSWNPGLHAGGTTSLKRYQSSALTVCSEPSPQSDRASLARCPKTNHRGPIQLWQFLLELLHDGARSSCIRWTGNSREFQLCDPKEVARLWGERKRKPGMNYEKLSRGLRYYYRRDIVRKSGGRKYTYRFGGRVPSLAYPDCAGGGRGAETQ
# Procedure, shortened: as §1
# ELF3 = biological target: T5, ELF3 (Homo sapiens, UniProt P78545 1-371); conditions: protein: recombinant; tags: N-terminal GST; dsDNA, one strand shown
# T5 sequence: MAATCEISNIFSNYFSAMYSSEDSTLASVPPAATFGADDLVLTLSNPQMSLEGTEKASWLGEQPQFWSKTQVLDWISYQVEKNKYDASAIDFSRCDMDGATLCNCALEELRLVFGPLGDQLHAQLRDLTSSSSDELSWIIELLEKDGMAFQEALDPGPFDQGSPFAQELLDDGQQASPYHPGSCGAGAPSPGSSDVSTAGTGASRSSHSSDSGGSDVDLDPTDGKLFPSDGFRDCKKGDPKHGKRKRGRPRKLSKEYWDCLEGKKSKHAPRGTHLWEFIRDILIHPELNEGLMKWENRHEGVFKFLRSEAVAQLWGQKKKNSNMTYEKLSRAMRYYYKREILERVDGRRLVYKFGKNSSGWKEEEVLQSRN
# Procedure, shortened: as §1
# CRX = CRX (Homo sapiens, UniProt O43186 1-299); conditions: protein: recombinant; tags: N-terminal GST; dsDNA, one strand shown
# Procedure, shortened: as §1
# ETV1 = ETV1 (Homo sapiens, UniProt P50549 1-477); conditions: protein: recombinant; tags: N-terminal GST; dsDNA, one strand shown
# Procedure, shortened: as §1
# ERF = biological target: T6, ERF (Homo sapiens, UniProt P50548 1-548); conditions: protein: recombinant; tags: N-terminal GST; dsDNA, one strand shown
# T6 sequence: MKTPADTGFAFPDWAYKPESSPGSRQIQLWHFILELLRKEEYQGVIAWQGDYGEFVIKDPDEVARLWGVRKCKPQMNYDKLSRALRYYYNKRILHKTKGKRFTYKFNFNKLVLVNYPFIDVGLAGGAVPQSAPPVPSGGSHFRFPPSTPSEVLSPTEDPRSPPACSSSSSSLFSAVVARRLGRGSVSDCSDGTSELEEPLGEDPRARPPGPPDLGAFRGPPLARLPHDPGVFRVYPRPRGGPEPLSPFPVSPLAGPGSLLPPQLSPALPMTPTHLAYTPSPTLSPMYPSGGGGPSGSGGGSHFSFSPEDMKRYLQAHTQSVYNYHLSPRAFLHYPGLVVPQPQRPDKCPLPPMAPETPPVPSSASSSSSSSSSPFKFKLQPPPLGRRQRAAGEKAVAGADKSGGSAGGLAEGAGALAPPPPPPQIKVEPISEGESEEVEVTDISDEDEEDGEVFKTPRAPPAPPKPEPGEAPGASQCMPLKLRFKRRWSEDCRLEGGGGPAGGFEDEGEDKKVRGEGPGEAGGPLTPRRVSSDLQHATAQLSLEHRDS
# Procedure, shortened: as §1
# ETV3L = biological target: T7, ETV3L (Homo sapiens, UniProt Q6ZN32 1-361); conditions: protein: recombinant; tags: N-terminal GST; dsDNA, one strand shown
# T7 sequence: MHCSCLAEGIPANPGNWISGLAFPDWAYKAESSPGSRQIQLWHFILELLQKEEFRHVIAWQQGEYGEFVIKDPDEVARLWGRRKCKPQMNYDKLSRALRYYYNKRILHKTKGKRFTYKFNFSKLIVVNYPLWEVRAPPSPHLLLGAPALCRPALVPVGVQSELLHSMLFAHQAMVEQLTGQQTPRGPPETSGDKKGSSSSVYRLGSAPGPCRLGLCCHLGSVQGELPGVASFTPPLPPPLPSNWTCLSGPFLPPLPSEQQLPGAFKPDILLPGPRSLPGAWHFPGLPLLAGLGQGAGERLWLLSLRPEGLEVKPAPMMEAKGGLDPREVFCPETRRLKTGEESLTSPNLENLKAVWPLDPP
# Procedure, shortened: as §1
# ETS2 = biological target: T8, ETS2 (Homo sapiens, UniProt P15036 1-469); conditions: protein: recombinant; tags: N-terminal GST; dsDNA, one strand shown
# T8 sequence: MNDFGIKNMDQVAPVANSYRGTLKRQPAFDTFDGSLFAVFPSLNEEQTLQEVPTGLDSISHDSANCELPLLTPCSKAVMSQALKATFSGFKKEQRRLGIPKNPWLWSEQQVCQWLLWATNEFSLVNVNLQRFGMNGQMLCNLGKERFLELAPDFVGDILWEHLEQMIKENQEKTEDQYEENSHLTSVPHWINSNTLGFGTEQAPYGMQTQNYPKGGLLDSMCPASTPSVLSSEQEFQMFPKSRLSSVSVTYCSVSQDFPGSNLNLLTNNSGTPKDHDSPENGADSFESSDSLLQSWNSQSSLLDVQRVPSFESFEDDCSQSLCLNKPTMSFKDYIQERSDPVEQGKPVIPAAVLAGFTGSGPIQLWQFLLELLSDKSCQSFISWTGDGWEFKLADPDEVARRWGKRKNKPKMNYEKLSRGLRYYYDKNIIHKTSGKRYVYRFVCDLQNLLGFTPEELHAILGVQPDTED
# Procedure, shortened: as §1
# SPDEF = biological target: T9, SPDEF (Homo sapiens, UniProt O95238 1-335); conditions: protein: recombinant; tags: N-terminal GST; dsDNA, one strand shown
# T9 sequence: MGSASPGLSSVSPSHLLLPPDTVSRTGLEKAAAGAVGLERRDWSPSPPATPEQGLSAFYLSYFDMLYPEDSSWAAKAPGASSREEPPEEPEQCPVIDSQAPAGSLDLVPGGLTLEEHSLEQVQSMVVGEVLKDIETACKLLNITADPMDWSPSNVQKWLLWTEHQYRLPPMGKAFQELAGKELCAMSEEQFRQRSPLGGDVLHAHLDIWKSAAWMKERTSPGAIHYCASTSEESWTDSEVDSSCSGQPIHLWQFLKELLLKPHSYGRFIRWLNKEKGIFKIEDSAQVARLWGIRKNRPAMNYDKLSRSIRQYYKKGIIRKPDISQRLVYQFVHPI
# Procedure, shortened: as §1
# ETV7 = biological target: T10, ETV7 (Homo sapiens, UniProt Q9Y603 1-341); conditions: protein: recombinant; tags: N-terminal GST; dsDNA, one strand shown
# T10 sequence: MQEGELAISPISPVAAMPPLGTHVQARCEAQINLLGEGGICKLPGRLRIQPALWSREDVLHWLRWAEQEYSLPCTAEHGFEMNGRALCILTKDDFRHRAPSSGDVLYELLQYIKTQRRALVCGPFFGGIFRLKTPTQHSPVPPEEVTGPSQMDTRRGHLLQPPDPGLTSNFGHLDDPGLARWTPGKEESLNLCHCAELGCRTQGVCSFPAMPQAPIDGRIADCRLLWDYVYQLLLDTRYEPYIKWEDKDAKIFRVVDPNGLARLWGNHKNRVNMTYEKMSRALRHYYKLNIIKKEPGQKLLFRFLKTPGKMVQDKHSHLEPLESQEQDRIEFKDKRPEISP
# Procedure, shortened: as §1
# ELF5 = biological target: T11, ELF5 (Homo sapiens, UniProt Q9UKW6-2 1-255); conditions: protein: recombinant; tags: N-terminal GST; dsDNA, one strand shown
# T11 sequence: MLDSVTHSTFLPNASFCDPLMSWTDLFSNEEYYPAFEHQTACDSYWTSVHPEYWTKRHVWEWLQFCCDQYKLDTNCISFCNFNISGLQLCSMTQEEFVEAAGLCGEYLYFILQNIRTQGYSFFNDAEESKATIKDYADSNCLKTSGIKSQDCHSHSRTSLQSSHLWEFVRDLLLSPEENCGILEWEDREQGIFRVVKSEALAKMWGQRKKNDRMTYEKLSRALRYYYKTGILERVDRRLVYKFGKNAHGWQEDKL
# Procedure, shortened: as §1
# ETV3 = biological target: T12, ETV3 (Homo sapiens, UniProt P41162-2 1-143); conditions: protein: recombinant; tags: N-terminal GST; dsDNA, one strand shown
# T12 sequence: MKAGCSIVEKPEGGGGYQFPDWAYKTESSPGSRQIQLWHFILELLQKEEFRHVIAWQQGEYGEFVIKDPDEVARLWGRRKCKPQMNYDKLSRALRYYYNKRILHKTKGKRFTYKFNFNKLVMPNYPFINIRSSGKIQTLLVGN
# Procedure, shortened: as §1
# ETV6 = ETV6 (Homo sapiens, UniProt P41212 1-452); conditions: protein: recombinant; tags: N-terminal GST; dsDNA, one strand shown
# Procedure, shortened: as §1
# ETV6, sequence (P41212 whole entry): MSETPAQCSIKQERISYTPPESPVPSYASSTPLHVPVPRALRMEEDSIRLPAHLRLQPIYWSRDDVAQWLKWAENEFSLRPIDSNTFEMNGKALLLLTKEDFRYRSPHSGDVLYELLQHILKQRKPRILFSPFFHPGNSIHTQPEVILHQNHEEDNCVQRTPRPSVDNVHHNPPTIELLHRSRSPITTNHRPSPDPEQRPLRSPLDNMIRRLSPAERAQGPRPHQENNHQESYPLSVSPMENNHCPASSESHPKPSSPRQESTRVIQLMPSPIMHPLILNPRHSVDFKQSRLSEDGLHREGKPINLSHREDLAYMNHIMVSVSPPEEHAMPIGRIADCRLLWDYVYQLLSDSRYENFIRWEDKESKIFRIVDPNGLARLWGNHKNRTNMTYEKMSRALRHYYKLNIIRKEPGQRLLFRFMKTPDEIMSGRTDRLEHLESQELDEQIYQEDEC
# ETV1, sequence (P50549 whole entry): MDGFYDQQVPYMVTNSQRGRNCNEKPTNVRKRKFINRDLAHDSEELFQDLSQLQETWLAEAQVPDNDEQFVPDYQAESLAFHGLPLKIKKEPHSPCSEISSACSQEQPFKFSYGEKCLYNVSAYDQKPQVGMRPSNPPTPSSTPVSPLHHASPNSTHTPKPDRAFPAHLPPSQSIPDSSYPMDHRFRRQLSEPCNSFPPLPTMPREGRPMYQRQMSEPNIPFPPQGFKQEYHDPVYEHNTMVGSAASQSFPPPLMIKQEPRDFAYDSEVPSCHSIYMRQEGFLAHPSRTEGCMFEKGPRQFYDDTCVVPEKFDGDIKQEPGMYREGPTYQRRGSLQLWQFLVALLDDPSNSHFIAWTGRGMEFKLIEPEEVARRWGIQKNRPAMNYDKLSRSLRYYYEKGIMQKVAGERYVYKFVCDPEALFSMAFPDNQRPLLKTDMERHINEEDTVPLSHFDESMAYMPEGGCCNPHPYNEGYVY
# ETV5, sequence (P41161 whole entry): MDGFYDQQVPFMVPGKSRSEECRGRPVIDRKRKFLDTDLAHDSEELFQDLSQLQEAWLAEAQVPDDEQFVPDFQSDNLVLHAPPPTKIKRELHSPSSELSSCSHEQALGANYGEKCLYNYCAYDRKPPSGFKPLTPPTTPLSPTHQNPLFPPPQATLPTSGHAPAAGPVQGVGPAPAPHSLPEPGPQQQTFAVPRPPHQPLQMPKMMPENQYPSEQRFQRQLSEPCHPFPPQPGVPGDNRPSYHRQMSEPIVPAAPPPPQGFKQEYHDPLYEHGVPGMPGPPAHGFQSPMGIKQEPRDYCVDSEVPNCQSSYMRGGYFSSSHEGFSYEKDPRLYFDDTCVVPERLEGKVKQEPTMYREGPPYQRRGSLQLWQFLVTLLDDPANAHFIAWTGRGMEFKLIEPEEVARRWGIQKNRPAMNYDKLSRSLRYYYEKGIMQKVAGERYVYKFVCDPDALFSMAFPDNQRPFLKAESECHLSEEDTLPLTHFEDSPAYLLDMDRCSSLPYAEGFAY
# HSF1, sequence (Q00613 whole entry): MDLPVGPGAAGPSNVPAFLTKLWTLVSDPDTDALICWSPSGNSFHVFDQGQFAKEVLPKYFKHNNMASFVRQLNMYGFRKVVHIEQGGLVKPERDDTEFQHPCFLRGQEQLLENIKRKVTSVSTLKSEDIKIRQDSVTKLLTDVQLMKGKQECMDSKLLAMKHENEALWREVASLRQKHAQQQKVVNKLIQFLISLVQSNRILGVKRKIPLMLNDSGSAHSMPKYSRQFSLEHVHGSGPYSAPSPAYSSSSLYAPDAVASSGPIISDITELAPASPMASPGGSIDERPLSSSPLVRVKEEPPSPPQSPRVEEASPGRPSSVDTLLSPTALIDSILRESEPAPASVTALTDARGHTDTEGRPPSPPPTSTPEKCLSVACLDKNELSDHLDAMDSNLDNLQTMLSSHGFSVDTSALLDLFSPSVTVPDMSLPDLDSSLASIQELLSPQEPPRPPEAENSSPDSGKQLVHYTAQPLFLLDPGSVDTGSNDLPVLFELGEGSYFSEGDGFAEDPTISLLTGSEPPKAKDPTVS
# CRX, sequence (O43186 whole entry): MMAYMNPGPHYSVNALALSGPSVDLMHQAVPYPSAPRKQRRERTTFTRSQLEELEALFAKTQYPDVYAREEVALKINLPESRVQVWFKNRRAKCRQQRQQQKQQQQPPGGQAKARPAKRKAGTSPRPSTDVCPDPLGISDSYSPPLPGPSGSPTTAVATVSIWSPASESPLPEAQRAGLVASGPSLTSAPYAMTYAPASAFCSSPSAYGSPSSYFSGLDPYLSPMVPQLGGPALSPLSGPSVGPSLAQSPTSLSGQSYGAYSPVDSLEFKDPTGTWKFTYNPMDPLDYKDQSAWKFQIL
# ELF4, sequence (Q99607 whole entry): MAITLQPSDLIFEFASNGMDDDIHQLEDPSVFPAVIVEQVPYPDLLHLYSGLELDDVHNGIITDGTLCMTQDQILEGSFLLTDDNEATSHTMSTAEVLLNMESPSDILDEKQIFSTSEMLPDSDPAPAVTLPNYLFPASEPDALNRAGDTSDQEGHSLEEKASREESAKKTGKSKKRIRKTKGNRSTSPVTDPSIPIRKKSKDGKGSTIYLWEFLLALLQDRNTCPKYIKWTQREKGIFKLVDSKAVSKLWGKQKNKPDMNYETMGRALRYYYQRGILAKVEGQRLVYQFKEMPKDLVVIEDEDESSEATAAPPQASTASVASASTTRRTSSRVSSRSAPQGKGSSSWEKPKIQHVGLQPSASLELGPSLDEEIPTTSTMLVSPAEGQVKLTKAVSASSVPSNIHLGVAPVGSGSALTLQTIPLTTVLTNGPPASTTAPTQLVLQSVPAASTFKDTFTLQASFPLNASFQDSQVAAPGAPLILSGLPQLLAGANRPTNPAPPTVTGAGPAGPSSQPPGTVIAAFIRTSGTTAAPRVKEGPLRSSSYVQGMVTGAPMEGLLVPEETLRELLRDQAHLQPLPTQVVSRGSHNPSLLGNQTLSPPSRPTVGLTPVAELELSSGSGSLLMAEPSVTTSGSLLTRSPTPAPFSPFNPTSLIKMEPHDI
sequence,measurement,setting,value
GCTCAC,binding signal,FEV,"1.54 fold enrichment (6-mer frequency, TF over GST control)"
same,binding signal,ETV5,"1.47 fold enrichment (6-mer frequency, TF over GST control)"
same,binding signal,HSF1,"1.22 fold enrichment (6-mer frequency, TF over GST control)"
same,binding signal,SPIC,"1.32 fold enrichment (6-mer frequency, TF over GST control)"
same,binding signal,ELF4,"1.53 fold enrichment (6-mer frequency, TF over GST control)"
same,binding signal,ELK4,"1.53 fold enrichment (6-mer frequency, TF over GST control)"
same,binding signal,ETV2,"1.63 fold enrichment (6-mer frequency, TF over GST control)"
same,binding signal,ELF3,"1.49 fold enrichment (6-mer frequency, TF over GST control)"
same,binding signal,CRX,"1.37 fold enrichment (6-mer frequency, TF over GST control)"
same,binding signal,ETV1,"1.37 fold enrichment (6-mer frequency, TF over GST control)"
same,binding signal,ERF,"1.58 fold enrichment (6-mer frequency, TF over GST control)"
same,binding signal,ETV3L,"1.57 fold enrichment (6-mer frequency, TF over GST control)"
same,binding signal,ETS2,"1.43 fold enrichment (6-mer frequency, TF over GST control)"
same,binding signal,SPDEF,"1.42 fold enrichment (6-mer frequency, TF over GST control)"
same,binding signal,ETV7,"1.4 fold enrichment (6-mer frequency, TF over GST control)"
same,binding signal,ELF5,"1.49 fold enrichment (6-mer frequency, TF over GST control)"
same,binding signal,ETV3,"1.47 fold enrichment (6-mer frequency, TF over GST control)"
same,binding signal,ETV6,"1.45 fold enrichment (6-mer frequency, TF over GST control)"
